Inconclusive results are not listed. Unless noted, the call rests on the fitted dose curve; in most records, active means well fitted curve in either direction with a large enough effect (not every such curve was filed as active); inconclusive means small, poorly fitted or top-dose-only effect, or another doubt; inactive means flat fitted curve, though single readings scatter.
How the values were obtained:
[1] = AP1 Signaling Pathway (AID 357); conditions: ME-180 AP-1-bla reporter, EGF-induced, beta-lactamase ratio, 5 h; at 17.2 µM (top of the series) unless noted;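 further: ME-180 reporter cells stimulated with EGF at its EC50 level; on the % scale 0 is the no-effect control and ±100 the full control effect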
In short: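 Cells are seeded overnight, exposed to compound titrations and an EC50 level of EGF for 5 hours at 37 °C, then loaded with CCF4 dye for 2.5 hours. Beta-lactamase activity under the AP-1 element is read as a blue/green ratio.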

[2] = NFAT Signaling Pathway (AID 444); conditions: Jurkat NFAT-bla M1, carbachol, beta-lactamase ratio, 5 h; at 17.2 µM (top of the series) unless noted;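 further: carbachol stimulus at about its EC50 of 1 µM final; on the % scale 0 is the no-effect control and ±100 the full control effect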
In short: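 Jurkat cells with NFAT-driven β-lactamase reporter and co-expressed M1 receptor, stimulated with carbachol (final 1 uM, ~EC50), compound titration, 5 h at 37 °C. CCF4 loaded 1 h at RT; 460/530 nm ratio gave %activity and AC50.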

[3] = Stat Signaling Pathway (AID 446); conditions: ME-180 (cervical carcinoma) SIE beta-lactamase reporter, IL-6 stimulated, 5 h; at 17.2 µM (top of the series) unless noted;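 further: ME-180 cervical cancer cells given 40 pM IL-6 alongside compound; SIE-controlled beta-lactamase reporter measured as 460/530 nm FRET emission ratio; on the % scale 0 is the no-effect control and ±100 the full control effect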
In short: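 IL-6/STAT signaling read in ME-180 cells via an SIE beta-lactamase reporter. Stimulus was 40 pM IL-6 (its AC50) for 5 hrs, so both activation and inhibition register.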

[4] = molecular target: Glucocorticoid receptor (Homo sapiens) (UniProt P04150); assay: GR-GFP Redistribution (AID 450;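 active means compounds whose dose series gives a full or clear partial fitted curve of increased nuclear translocation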; further: potency means the concentration at half of the fitted maximal effect)
Chain of Glucocorticoid receptor (Homo sapiens) (P04150 whole entry, looked up): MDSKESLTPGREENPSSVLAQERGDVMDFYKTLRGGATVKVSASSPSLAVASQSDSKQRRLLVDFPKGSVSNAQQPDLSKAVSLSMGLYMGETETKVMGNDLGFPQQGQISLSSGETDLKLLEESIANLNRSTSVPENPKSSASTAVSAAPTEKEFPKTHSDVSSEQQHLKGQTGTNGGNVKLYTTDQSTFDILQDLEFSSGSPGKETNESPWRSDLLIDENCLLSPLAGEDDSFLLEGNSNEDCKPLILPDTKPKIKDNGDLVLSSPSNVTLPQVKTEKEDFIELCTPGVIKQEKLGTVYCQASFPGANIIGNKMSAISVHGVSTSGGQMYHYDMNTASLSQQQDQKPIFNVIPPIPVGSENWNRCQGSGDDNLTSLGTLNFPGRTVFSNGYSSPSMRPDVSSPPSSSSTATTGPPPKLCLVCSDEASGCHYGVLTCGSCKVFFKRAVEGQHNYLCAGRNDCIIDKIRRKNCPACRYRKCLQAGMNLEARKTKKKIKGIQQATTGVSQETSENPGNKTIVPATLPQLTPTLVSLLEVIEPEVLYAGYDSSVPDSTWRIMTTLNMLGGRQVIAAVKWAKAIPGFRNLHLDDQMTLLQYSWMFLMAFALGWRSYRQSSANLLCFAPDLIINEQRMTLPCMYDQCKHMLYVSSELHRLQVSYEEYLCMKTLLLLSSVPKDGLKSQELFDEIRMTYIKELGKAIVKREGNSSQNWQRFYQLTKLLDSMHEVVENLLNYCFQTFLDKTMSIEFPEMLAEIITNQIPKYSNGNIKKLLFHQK

C=CCN(C(=O)CCC(=O)O)C1CC(=O)N(c2ccc(OCCC)cc2)C1=O (stereo not given)
inactive: activity change, negative = inhibition [1] 3.6% | activity change, negative = inhibition [2] -2.1% | activity, negative = inhibition [3] -6.77% | Potency [4] > 20.6 µM

CCC1=C(C(=O)OC)C(c2cc(OC)ccc2OC)C(C#N)=C(N)O1 (stereo not given)
inactive: activity change, negative = inhibition [1] -1.51% | activity change, negative = inhibition [2] -14.5% | activity, negative = inhibition [3] 4.21% | Potency [4] > 20.6 µM

C=CCn1c(-c2ccccc2)n[nH]c1=S
inactive: activity change, negative = inhibition [1] 6.97% | activity change, negative = inhibition [2] -4.63% | activity, negative = inhibition [3] 3.46% | Potency [4] > 20.6 µM

CC1(C)CC(N(Cc2ccco2)C(=O)Cc2ccccc2)CCO1 (stereo not given)
inactive: activity change, negative = inhibition [1] -1.99% | activity change, negative = inhibition [2] -3.12% | activity, negative = inhibition [3] 9.62% | Potency [4] > 20.6 µM

CCOC(=O)C1=C(C)N=C2SC(C)C(=O)N2C1c1ccc(OC(C)=O)c(OC)c1 (stereo not given)
inactive: activity change, negative = inhibition [1] -14.1% | activity change, negative = inhibition [2] 10.3% | activity, negative = inhibition [3] -17.1% | Potency [4] > 20.6 µM

CCOC(=O)c1ccc(CSc2ncn[nH]2)o1
inactive: activity change, negative = inhibition [1] 0.882% | activity change, negative = inhibition [2] -2.95% | activity, negative = inhibition [3] 5.39% | Potency [4] > 20.6 µM

Cc1cccc(-c2nnc3n2N=C(c2ccc(Br)cc2)CS3)c1
inactive: activity change, negative = inhibition [1] 11.1% | activity change, negative = inhibition [2] -1.71% | activity, negative = inhibition [3] 7.64% | Potency [4] > 20.6 µM

Cc1ccc2[nH]c(CCN(C)C)c(CC#N)c2c1
inactive: activity change, negative = inhibition [1] 12.9% | activity change, negative = inhibition [2] 8.6% | activity, negative = inhibition [3] 5.44% | Potency [4] > 20.6 µM

COc1ccc(/C(O)=C2\C(=O)C(=O)N(CCN(C)C)C2c2cccc(OC)c2OC)cc1Cl (stereo not given)
inactive: activity change, negative = inhibition [1] -2.56% | activity change, negative = inhibition [2] 11.9% | activity, negative = inhibition [3] 8.3% | Potency [4] > 20.6 µM

CC/C(=N\O)c1ccc(OC)c(OC)c1
inactive: activity change, negative = inhibition [1] 4.83% | activity change, negative = inhibition [2] 2.19% | activity, negative = inhibition [3] 3.07% | Potency [4] > 20.6 µM

Cc1nnc2n(-c3ccccc3)c(=O)c3c4c(sc3n12)CCCC4
inactive: activity change, negative = inhibition [1] 21.9% | activity change, negative = inhibition [2] -2.17% | activity, negative = inhibition [3] 10.4% | Potency [4] > 20.6 µM

O=C(NCc1ccccc1)C1C(=O)N(Cc2ccccc2)C(=O)C1C1(O)CCCC1 (stereo not given)
inactive: activity change, negative = inhibition [1] -16.6% | activity change, negative = inhibition [2] 23.6% | activity, negative = inhibition [3] -6.02% | Potency [4] > 20.6 µM

Cc1ccc(C(C)C)c(OCCNc2nc3c(c(=O)n(C)c(=O)n3C)n2C)c1
inactive: activity change, negative = inhibition [1] -0.712% | activity change, negative = inhibition [2] 13.4% | activity, negative = inhibition [3] -22.6% | Potency [4] > 20.6 µM

Cc1c(-c2cccs2)[n+](=O)c2c(n1[O-])CCCC2
inactive: activity change, negative = inhibition [1] 14.7% | activity change, negative = inhibition [2] -0.25% | activity, negative = inhibition [3] 6.22% | Potency [4] > 20.6 µM

O=C(O)c1cc2n(n1)C(C(F)(F)F)CC(c1ccccc1)N2 (stereo not given)
inactive: activity change, negative = inhibition [1] 3.84% | activity change, negative = inhibition [2] -0.387% | activity, negative = inhibition [3] -1.46% | Potency [4] > 20.6 µM

Cc1cccc(N(CC(O)CN(C)C)S(=O)(=O)c2ccccc2)c1 (stereo not given)
inactive: activity change, negative = inhibition [1] -9.68% | activity change, negative = inhibition [2] -3.01% | activity, negative = inhibition [3] 3.62% | Potency [4] > 20.6 µM

COc1cc(-c2nn3c(C4CCCCC4)nnc3s2)cc(OC)c1OC
inactive: activity change, negative = inhibition [1] -16.1% | activity change, negative = inhibition [2] 10.4% | activity, negative = inhibition [3] 0.0449% | Potency [4] > 20.6 µM

Cc1cc(N2CCN(C3CCCC3)CC2)n2c(nc3ccccc32)c1C#N
inactive: activity change, negative = inhibition [1] 17.3% | activity change, negative = inhibition [2] 19.5% | activity, negative = inhibition [3] 28.2% | Potency [4] > 20.6 µM

CC1(C)SC2[C@H](NC(=O)C(NC(=O)N3CCNC3=O)c3ccccc3)C(=O)N2C1C(=O)O (stereo not given in full)
inactive: activity change, negative = inhibition [1] -0.219% | activity change, negative = inhibition [2] 7.62% | activity, negative = inhibition [3] 1.47% | Potency [4] > 20.6 µM

O=C1CC(NCc2ccc3c(c2)OCO3)C(=O)N1Cc1ccc2c(c1)OCO2 (stereo not given)
inactive: activity change, negative = inhibition [1] -14.2% | activity change, negative = inhibition [2] 15.6% | activity, negative = inhibition [3] -1.08% | Potency [4] > 20.6 µM

CCOC(=O)C(C)Oc1nc(Oc2ccccc2)nc(N(C)C)n1 (stereo not given)
inactive: activity change, negative = inhibition [1] -9.94% | activity change, negative = inhibition [2] 11% | activity, negative = inhibition [3] 2.57% | Potency [4] > 20.6 µM

N#CCCN(C(=O)c1ccco1)c1ccccc1
inactive: activity change, negative = inhibition [1] -22.8% | activity change, negative = inhibition [2] 2.26% | activity, negative = inhibition [3] 9.28% | Potency [4] > 20.6 µM

CC(C)(C)NCC(=O)c1c[nH]c2ccccc12
inactive: activity change, negative = inhibition [1] 9.26% | activity change, negative = inhibition [2] -0.153% | activity, negative = inhibition [3] 14.8% | Potency [4] > 20.6 µM

CCn1nnc(C(=O)O)c1C(=O)O
inactive: activity change, negative = inhibition [1] 3.44% | activity change, negative = inhibition [2] 3.87% | activity, negative = inhibition [3] 1.11% | Potency [4] > 20.6 µM

Cn1c(=O)n(C)c2cc(C(=O)c3ccccc3)ccc21
inactive: activity change, negative = inhibition [1] 17.6% | activity change, negative = inhibition [2] -28.2% | activity, negative = inhibition [3] -6.62% | Potency [4] > 20.6 µM
